This passage reports growth results from PubChem BioAssay (NCI).

The panel holds about 83,000 compounds, 20% with a hit somewhere; the sample as a whole holds those more often.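 Percent growth is the endpoint: 0 to 100 indicates growth inhibition (40 means 60% inhibition), 0 means no net growth, and negative values indicate cell death.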 Unmarked numbers belong to inactive results. Active and inactive are the calls of the source. How the source made its calls: active means growth percent below 10; inactive means the rest.

Some test systems named below: NCI-H23 lung; NCI-H226 lung; NCI-H322M lung; HOP-62 NSCLC; NCI-H460 lung; HOP-92 NSCLC; NCI-H522 lung; A549/ATCC NSCLC; 786-0 renal; COLO 205 colon.
Holding throughout (test): NCI-60 one-dose screen, 48 h (100 = growth as untreated, 0 = no growth, -100 = all killed)
Holding throughout (conditions): 10 µM unless noted

Consider `NC(=O)c1ccc[n+]([C@@H]2O[C@H](COP(=O)([O-])OP(=O)(O)OC[C@H]3O[C@@H](n4cnc5c(N)ncnc54)[C@H](O)[C@@H]3O)[C@@H](O)[C@H]2O)c1`, for which the growth in the assay with NCI-H23 lung was 103%; in the assay on NCI-H226 lung it was 117%; with NCI-H322M lung, 113%; in the assay on HOP-62 NSCLC, 108%; in the assay on NCI-H460 lung, 104%; with HOP-92 NSCLC, 111%. In addition, the growth in the assay on NCI-H522 lung is 105%; with A549/ATCC NSCLC it was 105%; in the assay on 786-0 renal it was 103%; in the assay on COLO 205 colon it was 113%.
With `O=C1Nc2ccc(F)cc2C12Nc1cc(Cl)ccc1S2` (stereo not given), the growth with NCI-H23 lung was 80.1%; in the assay on NCI-H226 lung, 108%; in the assay on NCI-H322M lung, 84.6%; in the assay with HOP-62 NSCLC, 111%; in the assay on NCI-H460 lung it was 89.5%; in the assay on HOP-92 NSCLC it was -5.66% (active). The growth in the assay on NCI-H522 lung was 90.9%; in the assay with A549/ATCC NSCLC it was 94.9%; in the assay with 786-0 renal, 105%; in the assay with COLO 205 colon it was 112%.
`Cc1c2c(c(C)c3c1oc1cc(O)ccc13)C(=O)N(CCN1CCCCC1)C2=O`: the growth with NCI-H23 lung is 94.6%; with NCI-H226 lung, 88.5%; in the assay with NCI-H322M lung, 85.9%; with HOP-62 NSCLC, 80%; with NCI-H460 lung, 38.7%; in the assay on HOP-92 NSCLC it was 92.4%. For the same molecule, the growth with NCI-H522 lung was 94.1%; with A549/ATCC NSCLC, 81.2%; in the assay on 786-0 renal, 71.7%; in the assay with COLO 205 colon it was 85.8%.
On to `N/C(=N/N=C/c1ccccc1)N/N=C\c1ccccc1`, for which the growth in the assay with NCI-H23 lung was 66.6%; in the assay on NCI-H226 lung, 81%; with NCI-H322M lung, 85.2%; in the assay on HOP-62 NSCLC it was 76.5%; in the assay on NCI-H460 lung, 39.8%; with HOP-92 NSCLC it was 57.1%. Further, the growth in the assay with NCI-H522 lung was 56.8%; with A549/ATCC NSCLC it was 59%; with 786-0 renal it was 56.2%; with COLO 205 colon, 67.7%.
Consider `C=CCNc1nc(NN2C(=O)c3cccc4cccc(c34)C2=O)nc(-n2cnc3ccccc32)n1`, for which the growth was 76.9% in the assay with NCI-H23 lung; 51.8% with NCI-H226 lung; 94.1% in the assay with NCI-H322M lung; 60.4% with HOP-62 NSCLC; 94.6% in the assay on NCI-H460 lung; 16.5% in the assay on HOP-92 NSCLC. Further, the growth with NCI-H522 lung is 76.6%; in the assay on A549/ATCC NSCLC it was 86.4%; with 786-0 renal, 89.2%; with COLO 205 colon, 103%.
`c1ccc(-c2nc([P+](c3ccccc3)(c3ccccc3)c3ccccc3)c(N3CCOCC3)o2)cc1`: the growth in the assay on NCI-H23 lung was 2.61% (active); with NCI-H226 lung, 34.7%; in the assay on NCI-H322M lung, 21%; in the assay with HOP-62 NSCLC, -2.79% (active); with NCI-H460 lung, 10.1%; in the assay with HOP-92 NSCLC, -21.4% (active). The growth in the assay on NCI-H522 lung was -3.16% (active); in the assay with A549/ATCC NSCLC, 15.4%; in the assay with 786-0 renal it was 27.3%; in the assay on COLO 205 colon it was -64.5% (active).
`O=C(CSc1nccc(Nc2ccc(S(=O)(=O)Nc3nccs3)cc2)n1)c1ccc(F)cc1`: the growth in the assay with NCI-H23 lung is 97.6%; in the assay on NCI-H226 lung, 102%; with NCI-H322M lung it was 106%; in the assay on HOP-62 NSCLC, 106%; in the assay on NCI-H460 lung, 106%; in the assay with HOP-92 NSCLC it was 106%. The growth in the assay with NCI-H522 lung is 88.6%; in the assay on A549/ATCC NSCLC, 104%; in the assay on 786-0 renal, 103%; in the assay on COLO 205 colon, 108%.
As to `CCOC(=O)c1c2c(n3ccc(NC(=O)OC(C)(C)C)cc13)C(=O)c1ncccc1C2=O`, the growth with NCI-H23 lung is -77.5% (active); in the assay on NCI-H226 lung it was -63.7% (active); in the assay with NCI-H322M lung, -19.5% (active); in the assay on HOP-62 NSCLC it was -76.8% (active); in the assay with NCI-H460 lung, -82.6% (active); in the assay on HOP-92 NSCLC it was -10.3% (active). The growth was -56.1% (active) in the assay on NCI-H522 lung, -57.3% (active) in the assay with A549/ATCC NSCLC, -49.3% (active) with 786-0 renal and -54.6% (active) in the assay with COLO 205 colon.
With `Cc1ccc(Cl)c(NS(=O)(=O)c2ccc(-c3cnc(C4CC4)o3)cc2)c1`, the growth in the assay on NCI-H23 lung is 36.2%; in the assay with NCI-H226 lung, 33.8%; with NCI-H322M lung it was 44.4%; in the assay on HOP-62 NSCLC it was 42.7%; with NCI-H460 lung, 14.3%; with HOP-92 NSCLC it was 73.9%. Moreover, the growth with NCI-H522 lung was 3.84% (active); in the assay on A549/ATCC NSCLC it was 26.5%; with 786-0 renal it was 27.8%; in the assay on COLO 205 colon, -0.408% (active).
Regarding `COc1ccc(-c2c(N)n[nH]c2-c2ccc(Cl)cc2O)cc1OC`, the growth was 83.2% with NCI-H23 lung; 79.8% with NCI-H226 lung; 92.4% in the assay with NCI-H322M lung; 91.5% in the assay with HOP-62 NSCLC; 94.5% in the assay with NCI-H460 lung; 69.2% in the assay with HOP-92 NSCLC. Moreover, the growth was 84.3% in the assay on NCI-H522 lung, 92.9% in the assay with A549/ATCC NSCLC, 86.6% in the assay on 786-0 renal and 113% with COLO 205 colon.
With `NC(=O)c1ccc[n+](Cc2ccc(Cl)cc2Cl)c1`, the growth is 102% with NCI-H23 lung; 99.3% in the assay with NCI-H226 lung; 104% in the assay with NCI-H322M lung; 88.3% in the assay with HOP-62 NSCLC; 102% in the assay on NCI-H460 lung; 96% in the assay with HOP-92 NSCLC. For the same molecule, the growth with NCI-H522 lung is 79.4%; with A549/ATCC NSCLC it was 70.1%; in the assay with 786-0 renal, 94.7%; with COLO 205 colon, 111%.
